TDP1 cell noCPT: qHTS for Inhibitors of human tyrosyl-DNA phosphodiesterase 1 (TDP1): qHTS in cells in absence of CPT; DT40 Tdp1-/- hTDP1 cells, no CPT, ATP luminescence, 48 h; AID 686978, 2013; 420,000 tested, 15% active; Potency, µM (series often up to 46.2 µM), for the others: at the top dose activity change, negative = growth inhibition, usual class: inhibitors; also: potency is read from the fitted curve at half-maximal effect; nearly all actives have a fitted effect of over 55% in size
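Readout: luminescence from CellTiter-Glo after 30 min in the dark at RT. Cells: DT40 Tdp1-/- with stable hTDP1, 400/well. Exposure: compounds alone, ≥48 hr, 37 °C.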
HT1080-NT tox: kills 2HG-producing HT-1080-NT fibrosarcoma cells. HT-1080-NT fibrosarcoma viability, CellTiter-Glo ATP luminescence, 48 h. Potency, µM (highest dose often 46.1 µM), without a hit: at the highest dose activity, negative = less viability, hits mostly cytotoxic. 360,000 tested, 1.6% active. AID 686970;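 also: NT is the 2HG producing partner of a matched IDH1 knockdown line; potency is read from the fitted curve at half-maximal effect; 0% = DMSO-treated cells and -100% = media-only wells without cells; nearly all actives have a fitted effect of over 55% in size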
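Read-out is CellTiter-Glo luminescence after 10 minutes at room temperature, following 48 hours' compound treatment of HT-1080-NT cells (750 cells/well, RPMI, 5% FBS, 37 degrees C).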
TDP1 cell CPT: DT40-hTDP1 cell growth loss with CPT | AID 686979 | Potency, µM (doses to about 46.2 µM), without a hit: at the highest dose activity change, negative = growth inhibition, actives largely listed as inhibitors | chicken DT40 Tdp1-/-;hTDP1 cells + 20 nM CPT, ATP luminescence, 48 h | 420,000 tested, 12% active; also: potency is read from the fitted curve at half-maximal effect; nearly all actives have a fitted effect of over 55% in size
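Chicken DT40 Tdp1-/- cells stably complemented with human TDP1 were seeded at 400 cells/well in medium containing 20 nM camptothecin, exposed to pin-transferred compounds, and grown at 37 °C for at least 48 hr. Viability was read as ATP luminescence.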
HT1080 IDH1KD tx: toxicity to HT-1080 IDH1 knockdown cells (counter line); HT-1080 IDH1 knockdown viability, ATP luminescence, 48 h; Potency, µM (doses to about 46.1 µM), for the others: at the highest dose activity, negative = toxicity, usual class: cytotoxic; 360,000 tested, 2% active; AID 686971;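 also: potency is read from the fitted curve at half-maximal effect; 0% = DMSO wells and -100% = cell-free medium wells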
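After a 2 h attachment period, IDH1KD HT-1080 cells took pin-transferred compound for 48 h at 37 °C; ATP-based luminescence after 10 min room-temperature reagent incubation reported viability.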
IL1B secr inh: inhibitors of inflammasome signaling (IL-1 beta secretion); activity change, % at 57.5 µM; AID 743279; THP-1 LPS/ATP IL-1B secretion, AlphaLISA, 16 h; hits give low values; 360,000 tested, 4.7% active; in the data active = activity change below about -50%; inconclusive = mostly about -30% to -49%
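Secreted IL-1B measured by AlphaLISA bead assay after 16 h compound exposure of THP-1 cells; compounds (final up to 57.5 uM) added 1 h before LPS (250 ng/mL) and ATP (1.25 mM) stimulation; lower signal means less secretion.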
Active calls of the source: *; u = inconclusive; x = not tested or not shown; [ ] = another dose, or the depositor's remark. In the library only some 19% were active in any assay of this set; here they are far more common. Unless noted, calls follow the shape of the dose curve; as a rule, active = well fitted curve in the direction sought with a large enough effect; inconclusive = small, poorly fitted or top-dose-only effect, or another doubt; inactive = no such curve, though single readings can be large; an effect the other way counts as inactive or inconclusive. Unless noted, % is scaled to controls: 0 for no effect and ±100 for the full control effect.

SMILES	TDP1 cell noCPT	HT1080-NT tox	TDP1 cell CPT	HT1080 IDH1KD tx	IL1B secr inh
CCN(CC)C(=O)[C@H]1C[C@H](CC(=O)NCC23CC4CC(CC(C4)C2)C3)C(=O)N2CCc3c([nH]c4ccc(Cl)cc34)[C@]12C	18µM*	-1%	16µM*	1%	-69*
O=C(CSc1nc(-c2ccccc2)[nH]c1-c1ccccc1)Nc1ccc2c(c1)OCCO2	9.2µM*	x	10µM*	x	x
CNc1c(Br)cc(C(O)C2=CCc3ccccc32)cc1Br (stereo unspecified)	4.5µM*	x	8.9µM*	x	x
COc1ccc(OC)c(C2C(C(C)=O)=C(C)Nc3ncnn32)c1 (stereo unspecified)	0%	15%	1%	17%	8
Cc1nn(C)cc1CNC(=O)c1cc2n(n1)C(C(F)(F)F)CC(c1cccs1)N2 (stereo unspecified)	u	5%	u	-6%	-7
CC(C)CC(NC(=O)C1CCC(C)CC1)C(=O)Nc1ccc2c(c1)OCCO2 (stereo unspecified)	-23%	1%	2%	-2%	-26
CC(C)C1Cc2[nH]c(=S)[nH]c(=O)c2C(c2ccc(F)cc2)O1 (stereo unspecified)	30%	14%	18%	22%	27
CCC(C)C(NC(=O)C(C)NC(=O)CNC(=O)CNC(=O)OCc1ccccc1)C(=O)OC (stereo unspecified)	-10%	8%	-11%	14%	22
CC(=O)N1CCN(c2ccccc2NC(=O)COc2cc(C)cc(C)c2)CC1	-14%	-3%	0%	-9%	u
COCCNC(=S)NNC(=O)c1ccc(-n2cnnn2)cc1	-11%	-4%	8%	13%	10
CCOC(=O)C1=C(COC(=O)c2ccccc2[N+](=O)[O-])NC(=O)NC1C (stereo unspecified)	-24%	-19%	22%	2%	0
O=C1Nc2ccccc2/C1=C/c1cccnc1	u	-18%	u	-21%	-65*
CC(=O)c1cc(-c2nc3ccccc3n2C)n(C)c1	5%	28%	2%	22%	-2
CCOc1ccc(-c2c(C)sc3nc[nH]c(=O)c23)cc1	16µM*	-2%	u	-5%	21
COc1ccc(/C=N/n2cnc3scc(-c4cccs4)c3c2=O)cc1OC	u	8%	18µM*	20%	8
CCC[C@@H](CNC)NC[C@H](Cc1ccccc1)NCCCCc1ccccc1	12µM*	u	9.2µM*	u	-70*
CC1(C(=O)Nc2ccc(F)c(Cl)c2)Cc2c(-c3cccc(C(F)(F)F)c3)ccnc2O1 (stereo unspecified)	u	u	u	u	-21
COC(=O)C(C)(C)ONC(=O)Nc1ccc(Br)cc1	-14%	2%	23µM*	1%	0
CC1Cc2ccccc2N1C(=O)c1cc2sccc2n1Cc1ccc(F)cc1 (stereo unspecified)	16µM*	-5%	u	-10%	-22
CCC(C)NC(=O)c1ccc2nc(Cc3ccc(OC)cc3)oc2c1 (stereo unspecified)	u	3%	u	-3%	-1
Cc1ccc(CNS(=O)(=O)c2ccc3c(c2)C(C)(C)C(=O)N3C)cc1	-27%	17%	8%	-2%	14
Cc1cc(C(=O)NNc2ccc(C)c(C)c2)no1	-12%	u	3%	23µM*	29
CC(C)c1nnc(NC(=O)c2nc(SCc3ccc(F)cc3)ncc2Cl)s1	-3%	x	-20%	x	x
O=C1NC[C@H](c2ccccc2)OC(=O)[C@@H](Cc2ccc(F)cc2)CC/C=C/C[C@H]1CC(=O)N(CCO)Cc1ccccc1	12µM*	23µM*	13µM*	x	-2
CCCOC1(NC(=O)c2ccccc2)C(C)=CC(=O)C=C1C	u	22%	23µM*	25%	20
SMILES	TDP1 cell noCPT	HT1080-NT tox	TDP1 cell CPT	HT1080 IDH1KD tx	IL1B secr inh
CSc1ccccc1C(=O)OCC(=O)NC1CCCCCCC1	u	2%	-26%	5%	0
NC(=Nc1nc(-c2ccccn2)cc2ccccc12)c1ccccn1	0.018µM*	-14%	0.015µM*	u	54
COc1ccc(CN2C(=O)c3ccccc3C(/C=N/OCc3ccc(Cl)cc3)C2=O)cc1 (stereo unspecified)	12µM*	-30%	13µM*	u	8
CCc1noc(C)c1C(=O)N(CC(C)C)c1c(N)n(Cc2ccccc2)c(=O)[nH]c1=O	1%	6%	0%	14%	8
C=CC(COCc1ccccc1)N(Cc1ccc(OC)cc1)S(=O)(=O)c1ccccc1Br (stereo unspecified)	u	-2%	u	0%	24
N#C/C(=C\c1cccnc1)C(=O)Nc1cccc2ccccc12	u	u	u	21µM*	u
O=C(NCCOC(=O)c1ccccc1)c1ccc([N+](=O)[O-])cc1	-31%	0%	u	6%	27
C/C(=N\NC(=O)c1ccccc1O)c1c(O)cc(C)oc1=O	u	u	u	10µM*	69
CCCCC/C=C/C1=CC(=O)C[C@H](c2ccc(OC)c(OC)c2)C1	10µM*	-4%	21µM*	-2%	-22
O=C(Oc1cccc2cccnc12)c1ccc(Br)o1	-18%	18%	-10%	13%	13
O=C(CCCn1c(=O)[nH]c2ccccc2c1=O)NCCSCc1ccccc1	-25%	-23%	-21%	0%	21
NS(=O)(=O)c1cc(Br)c2c(c1)S(=O)(=O)NCN2	-1%	5%	30%	15%	-22
CCOc1ccc2nc(SC3CC(=O)N(c4ccc(C)cc4)C3=O)sc2c1 (stereo unspecified)	4.6µM*	-3%	4.6µM*	u	15
Cc1cccc(NC(=O)CSc2nc3ccccc3nc2N2CCC(C)CC2)c1	21µM*	x	21µM*	x	x
CCOC(=O)CC1C(=O)NCCN1C(=O)Nc1ccccc1 (stereo unspecified)	-3%	6%	3%	8%	19
COc1cccc(NC(=O)c2sc3nc(N4CCOCC4)c4c(c3c2N)CC(C)(C)OC4)c1	6.5µM*	x	5.8µM*	x	x
CC(=O)Nc1ccc(NC(=O)c2cccc3c2-c2ccccc2C3=O)cc1	18µM*	-1%	21µM*	-4%	6
